Measurements: the supplement of paper PMC10498489
The campaign covered roughly 2,300 compounds. About 330 (14%) showed activity.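 How the source made its calls: active = median modified Z-score above 1.96; inactive = 1.96 or below.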 These entries were drawn from the full list.

Tested on: HepG2 Srxn1-GFP reporter cells (+30 nM CDDO-Me)
Assay: Srxn1-GFP intensity median modified Z-score relative to plate median; higher = stronger NRF2 / oxidative stress reporter activation, active = hit call of the paper
Conditions: 10 µM; exposure time: 24h
Method in brief: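 Values give the median, over replicates, of the modified Z-score of GFP intensity on each plate. HepG2 Srxn1-GFP BAC reporter cells were co-treated for 24 h with an NRF2 activator at 30 nM and compound at 10 μM (≤0.1% DMSO) in three replicate plates, then analysed per cell for cytoplasmic GFP on confocal images with at least 100 cells. Scaling used 1.4826 × median absolute deviation.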

Srxn1-GFP intensity median modified Z-score, active:
O=C1CC(=O)c2ccccc2C1=O [euspeclibcmpd1562] 9.54
CC1=C(CCC(=O)O)c2cc3nc(cc4[nH]c(cc5[nH]c(cc1n2)c(C)c5C(C)O)c(C)c4C(C)O)C(C)=C3CCC(=O)O (centres undefined) [euspeclibcmpd1687] 8.82
CCCCCCCCCc1ccc(OCCOCCOCCOCCOCCOCCOCCOCCOCCO)cc1 [euspeclibcmpd736] 18.5
Cn1cnc([N+](=O)[O-])c1Sc1ncnc2[nH]cnc12 [euspeclibcmpd29] 2.86
COc1cc(O)c2c(=O)cc(C)oc2c1CC=C(C)C [euspeclibcmpd1598] 2.54
CC(=O)Oc1ccc(O)cc1 [euspeclibcmpd2324] 5.59
CC(=O)O[C@]1(C)CC[C@@]23CC1C(C)(C)[C@@H]2CC[C@H]3C [euspeclibcmpd1510] 3.58
CC(C)=CCCC(C)[C@@H]1CC[C@]2(C)C3=C(CC[C@@]12C)C1(C)CC[C@H](O)C(C)(C)C1CC3 (some centres undefined) [euspeclibcmpd2235] 2.85
CN1CCN(CC/C=C2\c3ccccc3Sc3ccc(S(=O)(=O)N(C)C)cc32)CC1 [euspeclibcmpd294] 4.72
COc1c(CC(=O)c2cc3c(cc2O)OC(C)(C)C(O)C3)ccc2c1C=CC(C)(C)O2 (centres undefined) [euspeclibcmpd1608] 7.77
CCCOc1ccc2[nH]c(=NC(=O)OC)[nH]c2c1 [euspeclibcmpd575] 5.09
Cc1coc2c1C(=O)C(=O)c1c-2ccc2c1CCCC2(C)C [euspeclibcmpd1647] 2.22
CC1CN(C(=O)CSc2nc3ccc(Br)cc3c3nc(=O)c(-c4ccccc4)nn23)CC(C)O1 (centres undefined) 2.28
COc1ccc2c(c1)CCC1C2CC[C@@]2(C)C1CC[C@@H]2O (some centres undefined) [euspeclibcmpd2297] 4.5
CCCCOc1cc(C(=O)OCCN(CC)CC)ccc1N [euspeclibcmpd809] 16.2

Srxn1-GFP intensity median modified Z-score, inactive:
COc1cc(-c2coc3cc(OCc4ccccc4)c(OC)c(O)c3c2=O)cc(OCc2ccccc2)c1OC [euspeclibcmpd1942] -0.32
Cc1nc2ccccn2c(=O)c1CCN1CCC(C(=O)c2ccc(F)cc2)CC1 [euspeclibcmpd878] -0.586
CC[C@]12CCCN3CCc4c(n(c5ccccc45)[C@](O)(C(=O)OC)C1)[C@@H]32 [euspeclibcmpd1043] 1.43
COc1ccc(C(=O)O)c(O)c1OC [euspeclibcmpd1494] -0.416
O=C(/C=C/C(=O)Oc1ccccc1C(=O)O)Oc1ccccc1C(=O)O [euspeclibcmpd1772] -0.354
Cc1cc(C(=O)NCCCn2cncn2)no1 1.31
O=c1c(CC[S+]([O-])c2ccccc2)c(O)n(-c2ccccc2)n1-c1ccccc1 (centres undefined) [euspeclibcmpd282] -0.197
N=c1[nH]c(=O)c2c(CCc3ccc(C(=O)NC(CCC(=O)O)C(=O)O)cc3)c[nH]c2[nH]1 (centres undefined) [euspeclibcmpd2345] -0.108
Cc1cc(C(C)(C)C)c(O)c(C)c1CC1=NCCN1 [euspeclibcmpd222] 0.261
CN(C)CC(=O)OCC(=O)C(O)C(O)C(O)C(O)O (centres undefined) [euspeclibcmpd2264] -0.422
NC(=O)c1cc[n+](C=C2CSC3C(NC(=O)C(c4ccccc4)S(=O)(=O)O)C(=O)N3C2C(=O)O)cc1 (centres undefined) [euspeclibcmpd2133] -0.143
Cc1cc(O)c(C=O)c2c1C(=O)Oc1c(C)c(O)c3c(O)oc(O)c3c1O2 [euspeclibcmpd2409] 0.591
CON=C(C(=O)N[C@@H]1C(=O)N2C(C(=O)O)=C(COC(C)=O)CS[C@H]12)c1csc(=N)[nH]1 [euspeclibcmpd2262] -0.173
COc1ccc(-c2oc3c(CC=C(C)C)c(O[C@@H]4O[C@H](CO)[C@@H](O)[C@H](O)[C@H]4O)cc(O)c3c(=O)c2O[C@@H]2O[C@@H](C)[C@H](O)[C@@H](O)[C@H]2O)cc1 [euspeclibcmpd2338] 0.366
CCN[C@@H]1C[C@H](N)[C@@H](O[C@H]2OC(CN)=CC[C@H]2N)[C@H](O)[C@H]1OC1OC[C@](C)(O)[C@H](NC)[C@H]1O (stereo partly drawn) [euspeclibcmpd845] -0.391
C[C@]12C=CC(=O)CC1=CCC1C2[C@@H](O)C[C@@]2(C)C1CC[C@]2(O)C(=O)COC(=O)CCC(=O)O (some centres undefined) [euspeclibcmpd794] 0.608
C[N+](C)(C)C[C@H](O)CC(=O)O [euspeclibcmpd2087] -0.18
C[C@]12CCC3c4ccc(OC(=O)c5ccccc5)cc4CCC3C1CC[C@@H]2O (some centres undefined) [euspeclibcmpd412] 0.298
CC(=O)OCC(=O)C1CCC2C3CC=C4C[C@@H](O)CC[C@]4(C)C3CC[C@]12C (stereo partly drawn) [euspeclibcmpd1443] 0.217
COc1ccc(-c2cc(=O)c3cc(OC)ccc3o2)cc1 [euspeclibcmpd2272] -0.0301
O=C1CCC(N2C(=O)c3ccccc3C2=O)C(=O)N1 (centres undefined) [euspeclibcmpd588] -0.192
CC(C)CCCC(C)[C@H]1CCC2C3CC=C4C[C@@H](O)CC[C@]4(C)C3CC[C@@]21C (some centres undefined) [euspeclibcmpd354] 0.396
CC(=O)c1ccc(O[C@@H]2O[C@H](CO)[C@H](O)[C@H](O)[C@H]2O)cc1 1.43
NC(CSCSCC(N)C(=O)O)C(=O)O (centres undefined) [euspeclibcmpd1615] -0.0888
CN[C@@H]1[C@H](O)[C@H](NC)[C@H]2O[C@@]3(O)C(=O)C[C@@H](C)O[C@H]3O[C@@H]2[C@H]1O [euspeclibcmpd268] -0.125
CCC(/C=C/[C@@H](C)[C@H]1CCC2C3CC=C4C[C@@H](O)CC[C@]4(C)C3CC[C@@]21C)C(C)C (some centres undefined) [euspeclibcmpd1549] -0.0971
NCCS(=O)(=O)O [euspeclibcmpd625] -0.209
N=c1[nH]c(F)nc2c1ncn2[C@@H]1O[C@H](COP(=O)(O)O)[C@@H](O)[C@@H]1O [euspeclibcmpd850] 0.307
COC(=O)C[C@H]1C(C)(C)C(=O)C2CC3=C4CC(=O)O[C@@H](c5ccoc5)[C@]4(C)CCC3[C@@]1(C)C2=O (some centres undefined) [euspeclibcmpd2085] -0.00623
CC(=O)OC1CC2C(C)(C)C(O)CCC2(C)C2CCC3(C)C(=CC(=O)OC3c3ccoc3)C12C (centres undefined) [euspeclibcmpd1952] 0.595
CCC1C(=O)OC[C@@H]1Cc1cncn1C (some centres undefined) [euspeclibcmpd2263] 0.439
COc1ccc(-c2coc3cc(OCC4CC4)ccc3c2=O)cc1 1.64
O=C(c1ccc(OCCN2CCCCC2)cc1)c1c(-c2ccc(O)cc2)sc2cc(O)ccc12 [euspeclibcmpd831] -0.702
O=C(O)c1ccccc1 [euspeclibcmpd2047] 0.122
CN(C)CCCOc1nn(Cc2ccccc2)c2ccccc12 [euspeclibcmpd892] -0.182
CCc1c(C)cn(C(=O)NCCc2ccc(S(=O)(=O)NC(=O)N[C@H]3CC[C@H](C)CC3)cc2)c1O [euspeclibcmpd697] -0.793
CC(=O)OC=C1CSC2C(NC(=O)CSc3ccncc3)C(=O)N2C1C(=O)O (centres undefined) [euspeclibcmpd2110] 0.0966
CCN(CC)C(=O)C1(c2ccccc2)CC1CN (stereo not drawn) [euspeclibcmpd689] -0.729
CC(=O)COc1ccc2c(C)cc(=O)oc2c1 1.43
CCCC1O[C@@H]2CC3C4CC=C5CC(=O)C=CC5(C)C4[C@@H](O)CC3(C)[C@]2(C(=O)CO)O1 (stereo partly drawn) [euspeclibcmpd352] -0.649
CCc1[nH]c(=N)[nH]c(=N)c1-c1ccc(Cl)cc1 [euspeclibcmpd259] 1.02
C[C@@H]1CC2C3CC(F)=C4CC(=O)C=C[C@]4(C)[C@@]3(F)[C@@H](O)C[C@]2(C)[C@@]1(O)C(=O)COC(=O)C(C)(C)C (some centres undefined) [euspeclibcmpd128] -0.646
Nc1ccc(S(N)(=O)=O)cc1 [euspeclibcmpd1042] -0.418
CCCCCC(CC(=O)O)C(=O)O (centres undefined) [euspeclibcmpd1642] -0.141
Cc1c(NC(=O)CCc2cccnc2)c(=O)n(-c2ccccc2)n1C 1.03
CCC(=O)c1c(O)cc(O)cc1O [euspeclibcmpd1034] 0.366
O=C(C(=O)c1ccccc1)c1ccccc1 1.75
COC1=CC(=O)C(C(=O)c2ccccc2)=CC1=O [euspeclibcmpd1986] -0.559
CC(C)=C1CNC(C(=O)O)C1CC(=O)O (centres undefined) [euspeclibcmpd2009] 0.265
CC(=O)OC1CCC2(C)C(=CC=C3C2CCC2(C)C3CCC2C(C)/C=C/C(C)C(C)C)C1(C)C (centres undefined) [euspeclibcmpd1343] 1.93
CC(C)Cn1cnc2c(=N)[nH]c3ccccc3c21 [euspeclibcmpd542] -0.55
CC(C)CCCC(C)C1CCC2C3CC[C@H]4CC(=O)CC[C@]4(C)C3CC[C@]12C (stereo partly drawn) [euspeclibcmpd1405] -0.338
CCC(=O)O[C@]1(C(=O)SCF)[C@H](C)CC2C3CC(F)=C4CC(=O)C=C[C@]4(C)C3(F)[C@@H](O)C[C@@]21C (some centres undefined) [euspeclibcmpd975] -0.942
C=C(C)[C@@H]1CC[C@]2(C(=O)O)CC[C@]3(C)[C@H](CCC4[C@@]5(C)CC[C@H](O)C(C)(C)C5CC[C@]43C)[C@@H]12 (some centres undefined) [euspeclibcmpd1473] -0.366
